The sequences below were run against VGLL2 (assay: pooled miR-30 sensor sort-seq; sequence = guide strand). Details: shRNA.
Also: reference of the scale not given here.

Row | Sequence | sensor-assay potency score (higher = more potent)
1 | TAACAAAATAATTCACATCAGC | -0.803
2 | TTCTCTACCACAGTCTTAGATG | -1.22
3 | TACTTCTCTACCACAGTCTTAG | -0.503
4 | TAAAATCTGACAGTAGTAGTGC | 0.941
5 | TATAATCACACTACCTAACAAA | -1.39
6 | TTGTCTAACAACAGCTGCATTT | -1.41
7 | TAATGTTCGTCTCTTCTTCCTC | -0.332
8 | TTGGATTTGCTCTTTCAGCAGC | -0.344
9 | TTAAACATAACTCAGTCTTTGG | -0.689

These sequences were tested against VIPR2 in the same assay as above. Details: shRNA.

Row | Sequence | sensor-assay potency score (higher = more potent)
10 | TTTGCTGTAAAAATTGCTGAAG | -0.647
11 | TTTGAGACCTCAGAAGCTCTGC | 0.397
12 | TTGCTGAAGACTTTTGGGCAGG | -1.06
13 | TTGACCAGCACTGAGATGGCTC | -0.324
14 | TTCAGGTGGATGTAATTCCTGG | -0.512
15 | TTCACCAGAATATAAAACGTGA | -0.447
16 | TTTCGCTTCAGCTCGCACTGCA | 0.156
17 | TAGTGGACGCCGAACAGCGGGA | -0.939
18 | TAAAACGTGATCTTGCTCTCAT | 1.2
19 | TCTGGGAACGTCTCTGACCATC | -1.08
20 | TTTTGCTTATGTTTCCTGCTTT | 0.362
21 | TCTTGTACTGAGACTGGTCGTT | -0.0864
